This note sets out measurements from PubChem BioAssay.

Test [1] has as its system Human papillomavirus type 1a protein E7 (residues 44-93). The test can be described thus: HPV1a E7 fragment binders on microarrays, primary screen, biochemical, small-molecule microarray, residues 44-93, 635 nm fluorescence (AID 1108).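 Also: E7 fragment applied at 1 µg/mL in TBST for 1 h at 4 C; score combines spot fluorescence with its signal to noise ratio.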 The settings on record: small-molecule microarray binding, fluorescence 635 nm; higher = more signal.
A short description of test [2]: modulators of HCV replicon luciferase signal, primary screen, HCV replication inhibitor project, Huh7 cells, luciferase reporter (AID 1109).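 Also: huh7 hepatoma cells harbouring a luciferase neomycin HCV replicon reporter; luciferase luminescence as measure of HCV replicon replication; test concentration not given here.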 The settings on record: 48 h, higher = more signal. (In general: A replicon is a self-replicating genome or part of one, used to study replication in cells.)
The target in test [3] is Left-right determination factor 2 (Homo sapiens) (UniProt O00292). The test can be described thus: LEFTY2 binders on small-molecule microarrays, primary screen, biochemical, small-molecule microarray, 635 nm fluorescence scan (AID 1110). Particulars: LEFTY2 binding, higher = more signal.
For test [4], the target named is Calmodulin-1 (Homo sapiens) (UniProt P0DP23). Kind of test: CALM1 binders on microarrays, EGTA buffer, profiling panel, biochemical, small-molecule microarray, Cy5-labelled CALM1 (AID 1111).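 Also: labelled calmodulin applied in Tris saline Tween buffer holding calcium plus EGTA and DTT.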 Particulars: Cy5-CALM1 binding fluorescence, higher = more signal.
For test [5] the target is unchanged. The test can be described thus: calcium-bound CALM1 binders on microarrays, profiling panel, artefact control for SMM control-protein annotation, biochemical, small-molecule microarray, Cy5-labelled CALM1, plus calcium (AID 1112).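 Also: score merges spot fluorescence with signal to noise from triplicate slides.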 The settings on record: Cy5-CALM1 binding fluorescence, higher = more signal.
Test [6] in a line: small-molecule microarray binders of probe aWnt5a, primary screen, biochemical, biotinylated probe, 635/667 nm fluorescence (AID 1113).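 Also: score merges 667 nm fluorescence intensity with signal-to-noise per printed feature.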 Particulars: higher = more signal.
Test [7] can be described thus: small-molecule microarray binders of probe aShh, primary screen, biochemical, biotinylated probe, 635/667 nm fluorescence (AID 1114).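 Also: probe is biotin-labelled aShh protein from a stem cell growth factor screen; measures binding of labelled protein to compounds printed on the slide; score merges feature fluorescence at 667 nm with signal-to-noise.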 Particulars: higher = more signal.
Test [8] can be described thus: small-molecule microarray binders of probe aNog, primary screen, biochemical, biotinylated probe, 635/667 nm fluorescence (AID 1115).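 Also: probe is biotinylated aNog protein used at 0.15 µg/mL for 1 h at 4 C; z-score combines 667 nm fluorescence of each spot with its signal to noise.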 The settings on record: higher = more signal.
For test [9], the target named is Torsin-1A-interacting protein 1 (Homo sapiens) (UniProt Q5JTV8). The test can be described thus: LAP1 binders from COS7 cell lysate, primary screen, small-molecule microarray, 635/667 nm fluorescence (AID 1116). The settings on record: COS7-hLAP1 lysate binding, 635 nm fluorescence, higher = more signal.
The target of test [10] is Alpha-bungarotoxin (Bungarus multicinctus) (UniProt P60615). The test can be described thus: alpha-bungarotoxin binders on microarray, profiling panel, artefact control for SMM control protein annotation, biochemical, small-molecule microarray, Alexa647 label, 635/667 nm fluorescence (AID 1117). Particulars: alpha-BTX-A647 binding fluorescence, higher = more signal.
The target in the next test is Albumin (Bos taurus) (UniProt P02769). The test can be described thus: bovine serum albumin binders on microarray, profiling panel, artefact control for SMM control protein annotation, biochemical, small-molecule microarray, Alexa647 label, 635/667 nm fluorescence (AID 1118).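 Also: score merges 667 nm emission intensity and signal-to-noise per printed compound spot.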 Particulars: BSA-A647 binding, fluorescence 635 nm, higher = more signal.
Test [11] is described as follows: small-molecule microarray binders of probe aXIP, primary screen, biochemical, NeuroSMM set, 635/667 nm fluorescence (AID 1119).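 Also: probe is the protein aXip251-270 applied at 1 µg/mL to compound-printed slides; binding of probe to printed compounds measured as 667 nm fluorescence plus signal to noise.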 The settings on record: higher = more signal, called active from +8 up or from −8 down.
Test [12] is described as follows: small-molecule binders of probe aNOTCH3, primary screen, biochemical, small-molecule microarray, 635/667 nm fluorescence (AID 1120).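 Also: probe is a biotin-tagged antibody raised against NOTCH3 rather than NOTCH3 protein; score merges spot fluorescence near 667 nm with spot signal to noise.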 The settings on record: higher = more signal.
A short description of test [13]: small-molecule binders of probe aNOTCH2, primary screen, biochemical, small-molecule microarray, 635/667 nm fluorescence (AID 1121).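 Also: score merges feature fluorescence read at 667 nm with its signal to noise.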 The settings on record: higher = more signal.
For test [14], the target named is Carbonic anhydrase 2 (Homo sapiens) (UniProt P00918). The test can be described thus: CAII small-molecule binders, profiling panel, biochemical, small-molecule microarray, Alexa647-labelled CAII (AID 1122). Particulars: CAII-A647 binding fluorescence, higher = more signal.
Test [15] can be described thus: COS7 lysate on small-molecule microarray, probe aHis, 635 nm (AID 1123).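 Also: z-score combines 667nm fluorescence intensity with signal-to-noise per printed compound spot.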 The settings on record: COS7 cell lysate, fluorescence, higher = more signal.
A short description of test [16]: compound binding in COS7 lysate, probe aLAP1, primary screen, cell lysate, small-molecule microarray (AID 1124).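 Also: lysate comes from COS7 cells expressing LAP1 and is applied at 0.3 µg/mL; score merges spot fluorescence near 667 nm with signal-to-noise over triplicate slides.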 The settings on record: probe aLAP1, fluorescence, higher = more signal.
Another test concerns Sam68 (KHDRBS1). The test can be described thus: Sam68 small-molecule binders, primary screen, biochemical, small-molecule microarray, 635 nm fluorescence (AID 1125).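 Also: score merges 667 nm channel intensity with signal to noise over triplicate slides.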 The settings on record: small-molecule microarray binding, higher = more signal.
The test system of test [17] is Chordin-like protein 2 (CHRDL2). The test can be described thus: CHRDL2 small-molecule binders, primary screen, biochemical, small-molecule microarray, 635 nm fluorescence (AID 1126).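 Also: printed compound slides probed with Chrdl2 protein at 4 µg/mL for 1 h at 4 C; score merges 667 nm emission intensity with signal to noise over three replicate slides.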 Particulars: small-molecule microarray binding, fluorescence 635 nm; higher = more signal.
The target in test [18] is Concanavalin-A (Canavalia ensiformis) (UniProt P02866). The test can be described thus: ConA small-molecule binders, primary screen, artefact control for SMM control protein annotation, biochemical, small-molecule microarray, Alexa647 label, 635 nm (AID 1127).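 Also: z combines 667 nm emission intensity with signal-to-noise across three replicate slides.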 The settings on record: ConA-A647 binding fluorescence, higher = more signal.

SMILES strings stand for the structures. Calls of active or inactive are those of the source.

Albumin (Bos taurus), sequence (P02769 whole entry, looked up): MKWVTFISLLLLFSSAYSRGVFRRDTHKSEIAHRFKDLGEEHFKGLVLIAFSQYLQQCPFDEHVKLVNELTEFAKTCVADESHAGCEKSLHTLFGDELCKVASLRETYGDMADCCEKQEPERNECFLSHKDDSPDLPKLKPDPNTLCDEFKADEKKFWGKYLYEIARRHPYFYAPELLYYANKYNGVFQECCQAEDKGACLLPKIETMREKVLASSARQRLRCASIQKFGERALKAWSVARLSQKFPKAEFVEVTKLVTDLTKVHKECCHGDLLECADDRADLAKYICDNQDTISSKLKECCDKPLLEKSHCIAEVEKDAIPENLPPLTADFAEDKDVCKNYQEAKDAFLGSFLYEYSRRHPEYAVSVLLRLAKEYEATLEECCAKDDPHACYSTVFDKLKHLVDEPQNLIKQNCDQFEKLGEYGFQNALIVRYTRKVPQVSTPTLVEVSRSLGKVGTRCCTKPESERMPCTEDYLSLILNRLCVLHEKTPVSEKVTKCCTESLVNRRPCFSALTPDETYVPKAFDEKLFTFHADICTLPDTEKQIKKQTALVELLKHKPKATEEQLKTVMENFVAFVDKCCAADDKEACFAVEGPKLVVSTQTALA
Torsin-1A-interacting protein 1 (Homo sapiens), sequence (Q5JTV8 whole entry, looked up): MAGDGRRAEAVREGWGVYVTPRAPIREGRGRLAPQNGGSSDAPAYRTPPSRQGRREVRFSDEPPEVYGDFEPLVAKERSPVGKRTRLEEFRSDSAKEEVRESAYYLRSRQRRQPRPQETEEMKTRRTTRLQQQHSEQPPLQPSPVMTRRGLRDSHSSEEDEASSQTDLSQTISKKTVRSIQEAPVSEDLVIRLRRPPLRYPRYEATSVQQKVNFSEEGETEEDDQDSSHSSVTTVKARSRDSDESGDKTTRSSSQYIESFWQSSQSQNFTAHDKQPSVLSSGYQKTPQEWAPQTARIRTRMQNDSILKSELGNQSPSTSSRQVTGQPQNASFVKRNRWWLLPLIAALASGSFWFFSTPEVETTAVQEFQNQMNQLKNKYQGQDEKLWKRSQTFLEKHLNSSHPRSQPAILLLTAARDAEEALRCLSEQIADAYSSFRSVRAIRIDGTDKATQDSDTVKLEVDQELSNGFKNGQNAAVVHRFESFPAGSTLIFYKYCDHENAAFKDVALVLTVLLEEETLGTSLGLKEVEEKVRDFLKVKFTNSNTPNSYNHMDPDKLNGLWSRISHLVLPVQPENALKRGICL
Alpha-bungarotoxin (Bungarus multicinctus), sequence (P60615 whole entry, looked up): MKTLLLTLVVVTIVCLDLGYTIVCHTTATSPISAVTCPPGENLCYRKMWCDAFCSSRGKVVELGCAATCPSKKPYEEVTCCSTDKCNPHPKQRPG
Left-right determination factor 2 (Homo sapiens), sequence (O00292 whole entry, looked up): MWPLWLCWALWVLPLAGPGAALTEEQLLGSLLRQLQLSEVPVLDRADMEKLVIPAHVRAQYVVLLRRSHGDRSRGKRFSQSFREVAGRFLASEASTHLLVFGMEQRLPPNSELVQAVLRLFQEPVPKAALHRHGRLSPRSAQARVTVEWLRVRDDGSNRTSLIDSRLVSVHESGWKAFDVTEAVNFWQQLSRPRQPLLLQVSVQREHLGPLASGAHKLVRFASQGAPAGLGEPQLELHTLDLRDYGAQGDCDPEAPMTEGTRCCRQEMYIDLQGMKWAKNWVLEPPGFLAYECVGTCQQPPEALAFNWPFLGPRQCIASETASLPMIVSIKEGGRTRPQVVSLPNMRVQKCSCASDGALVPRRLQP
Concanavalin-A (Canavalia ensiformis), sequence (P02866 whole entry, looked up): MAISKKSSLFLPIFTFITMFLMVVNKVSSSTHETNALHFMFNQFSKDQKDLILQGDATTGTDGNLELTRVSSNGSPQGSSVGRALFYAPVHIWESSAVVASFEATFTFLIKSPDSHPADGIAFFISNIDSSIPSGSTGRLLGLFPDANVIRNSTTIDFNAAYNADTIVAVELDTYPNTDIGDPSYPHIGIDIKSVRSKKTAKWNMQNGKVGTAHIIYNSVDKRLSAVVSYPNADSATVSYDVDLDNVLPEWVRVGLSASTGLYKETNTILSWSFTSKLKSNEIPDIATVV

Turning to `COCCOC(=O)N1C(=O)[C@@]2(c3cc(C#CC4=CCCCC4)ccc31)[C@H](C(N)=O)[C@H]1C(=O)O[C@H](c3ccccc3)[C@H](c3ccccc3)N1[C@@H]2c1ccc(O)cc1`, the composite z-score was 1.13 in [1]; 0.959 in [3]; 1.16 in test [4]; -0.308 in [5]; -0.107 in [6]; -0.0362 in [7]. The composite z-score in [8] is -0.0956; in test [9] it was 0.923; in test [10], 1.51; with Albumin (Bos taurus) it was 0.744; in test [12] it was 0.116; in test [13], 0.117. The composite z-score in test [14] amounted to 0.433; in test [15], 1.83; in [16], 0.322; in the test with Sam68 (KHDRBS1), 1.3; in [17] it was 0.302; in test [18] it was 1.11. Moreover, the z-score in test [2] was -1.76. For the same molecule, the composite Z-score in [11] was -0.158 (inactive).

With `NCCCCCNC(=O)[C@H]1C[C@H]2C(=O)N3CCC[C@H]3C(=O)N2[C@H]1c1ccc(O)cc1`, the composite z-score in [1] amounted to 1.39; in test [3], 0.84; in test [4] it was 1.99; in test [5] it was 1.13; in test [6], 0.212; in [7], 0.264. Further, the composite z-score in [8] is 1.19; in test [9], 1.07; in test [10], 1.1; with Albumin (Bos taurus) it was 0.851; in [12], 0.489; in test [13] it was -0.0024. Further, the composite z-score in test [14] worked out at 0.445; in test [15], 0.676; in test [16], 0.0612; with Sam68 (KHDRBS1), 1.33; in test [17], 0.464; in test [18], 1.17. This molecule showed a z-score in [2] of -0.0865. In addition, the composite Z-score in test [11] was 1.56 (inactive).

Regarding `C=C[C@H](C)[C@@H](OC(=O)Nc1ccc(SC)cc1)c1ccc(O)c2ccccc12`, the composite z-score is 1.41 in test [1]; 1.23 in test [3]; 0.988 in test [4]; -0.0069 in [5]; -0.101 in test [6]; -0.0553 in test [7]. Besides, the composite z-score in [8] was -0.343; in test [9], 0.575; in test [10], 0.893; in the test with Albumin (Bos taurus), 0.0219; in [12], 0.0636; in [13], -0.0928. In addition, the composite z-score in test [14] turned out to be 0.609; in test [15], 1.84; in test [16], 0.188; with Sam68 (KHDRBS1) it was 1.32; in test [17], 1.13; in test [18] it was 1.02. In test [2], this molecule came in with a z-score of -0.751. Also, the composite Z-score in test [11] was -0.552 (inactive).

With `COC(=O)[C@@]1(Cc2ccc(OC)cc2)[C@H]2c3cc(C(=O)N4CCCC4)n(CCc4ccc(O)c(O)c4)c3C[C@H]2CN1C(=O)c1ccccc1`, the composite z-score in [1] is -1.4; in test [3], -0.618; in test [4], 1.39; in test [5], 0.679; in test [6], -0.0057; in test [7], -0.0977. Besides, the composite z-score in test [8] worked out at 1.12; in test [9], 2.24; in [10] it was 0.0407; with Albumin (Bos taurus), 0.881; in [12] it was 0.144; in test [13] it was 0.336. For the same molecule, the composite z-score in [14] is 0.79; in test [15], 3.42; in [16], 0.932; in the test with Sam68 (KHDRBS1), -0.0777; in [17], -0.237; in test [18], 0.0245. For the same molecule, in [2], the z-score is -1.1. Moreover, the composite Z-score in test [11] is -0.2 (inactive).

On to `CC[C@@H]1C=C(C(=O)O)[C@H](c2ccc(C)cc2)N1S(=O)(=O)c1ccc(C)cc1`, for which the composite z-score in test [1] was 0.878; in test [3], -0.925; in test [4], 0.846; in test [5], 0.515; in [6], -0.096; in test [7], 0.0048. For the same molecule, the composite z-score in [8] is -0.126; in [9] it was 0.24; in test [10] it was 0.671; in the test with Albumin (Bos taurus), 0.74; in test [12], 0.0876; in [13] it was -0.101. For the same molecule, the composite z-score in test [14] was 0.759; in test [15], 0.969; in [16] it was 0.0014; in the test on Sam68 (KHDRBS1), 1.19; in test [17], -0.697; in [18], 0.759. This molecule registered a z-score in [2] of -0.315. The composite Z-score in test [11] is 0.827 (inactive).

`COCCOC(=O)N1C(=O)[C@@]2(c3cc(C#CC4(O)CCCCCC4)ccc31)[C@H](c1ccccc1OCCO)N1[C@H](c3ccccc3)[C@H](c3ccccc3)OC(=O)[C@H]1[C@@H]2C(=O)N1CCc2cc(OC)c(OC)cc2C1`: the composite z-score in test [1] was 1.43; in test [3] it was 0.21; in [4], 1.26; in test [5], 0.57; in test [6] it was -0.0704; in test [7], -0.0289. Besides, the composite z-score is 0.268 in [8]; 1.24 in [9]; 1.97 in test [10]; 0.223 with Albumin (Bos taurus); 0.0039 in [12]; -0.0817 in test [13]. In addition, the composite z-score is 0.527 in test [14]; 1.89 in test [15]; 0.612 in test [16]; 1.29 in the test on Sam68 (KHDRBS1); -0.225 in test [17]; 1.13 in test [18]. Also, in test [2], the z-score was -2.42. In test [11], the composite Z-score was 0.758 (inactive).
